Bioassay records (PubChem BioAssay)
IMPase Li inh = cell-permeable IMPase inhibitors with lithium potentiation; CHO-M1 cells, IP1 TR-FRET (IP-One), carbachol + lithium; Potency, µM (titrated, usually from 59.4 µM), usual class: inhibitors; 0.35% of 210,000 active;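 note: IP1 builds up when IMPase is blocked and the TR-FRET signal falls; nearly all actives have a fitted effect of over 50% in size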
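Test compounds were applied to CHO-M1 cells previously cultured for 16–30 h at 2000 per well. A small lithium amount accompanied them; after 30 min at 37C, IP1 was quantified by TR-FRET.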
12-hLO inh = blocks human 12-lipoxygenase activity; purified 12-hLO, xylenol orange hydroperoxide absorbance; Potency, µM (titrated, usually from 57.1 µM), usual class: inhibitors; 0.12% of 150,000 active; note: nearly all actives have a fitted effect of over 55% in size
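Lipoxygenase turnover measured by absorbance at 573 and 405 nm after Fe-XO development. Human 12hLO 150 nM, arachidonate 40 uM, pH 7.0 Hepes buffer with detergent; 15 min compound preincubation, 30 min reaction.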
PNC assembly inh = perinucleolar compartment assembly inhibition | PC3M PTB-GFP, PNC prevalence imaging, 16 h; hits give low values | activity change (PNC), negative = inhibition, % at 10 µM | 3.1% of 140,000 active | AID 2417;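 active = readout at or below -70, meaning at least 70% loss of cells showing the perinucleolar compartment, a nuclear body marking cancer cells; inconclusive = readout between -30 and a set limit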
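Compounds are pinned in duplicate onto adhered PC3M cells stably expressing GFP-tagged PTB and incubated 16 h at 37 C. Cells are then fixed, nuclei stained with Hoechst, and PNC-positive cells counted.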
IMPase inh = membrane-permeable compound that blocks inositol monophosphatase; 120,000 tested, under 10 active; P97697; CHO-M1 cells, IP1 accumulation, HTRF TR-FRET ratio; AID 901; inhibition (IP1 accumulation), % at 46.1 µM; active = well fitted curve in the direction sought with a large enough effect in the signal ratio, not every such curve was filed as active; inconclusive = small, poorly fitted or top-dose-only effect, or a change in a side signal; inactive = no such curve, though single readings can be large or run the other way; the % refers to the signal ratio;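 note: cells stimulated with carbachol in lithium chloride buffer; higher means more IMPase inhibition seen as more IP1 and lower FRET ratio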
Target sequence (P97697 whole entry, looked up): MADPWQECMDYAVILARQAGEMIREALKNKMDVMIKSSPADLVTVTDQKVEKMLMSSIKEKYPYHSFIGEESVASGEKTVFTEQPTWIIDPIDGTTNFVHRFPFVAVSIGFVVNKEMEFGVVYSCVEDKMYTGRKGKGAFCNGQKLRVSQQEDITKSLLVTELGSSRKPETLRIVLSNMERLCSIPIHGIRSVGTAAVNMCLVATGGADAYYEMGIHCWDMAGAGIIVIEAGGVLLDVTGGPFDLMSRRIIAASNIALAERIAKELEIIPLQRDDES
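Elevated IP1 in lysates lowers TR-FRET signal (665/620 ratio and 620 channel reported). Cells were CHO-M1, given carbachol (50 uM as added) plus 50mM LiCl, pH 7.4, 30 min, 37C; compounds titrated up to 46 uM; AC50 by Hill equation.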
Hits are given with their value; – = inactive; ? = inconclusive; · = not tested or not shown; [ ] = dose if it differs, or a comment. The entries come from a sample that favours hits as a whole. Unless noted, calls come from the whole dose curve; as a rule, active = well fitted curve in the direction sought with a large enough effect; inconclusive = small, poorly fitted or top-dose-only effect, or another doubt; inactive = no such curve, though single readings can be large; an effect the other way counts as inactive or inconclusive.

SMILES	IMPase Li inh	12-hLO inh	PNC assembly inh	IMPase inh
CCOC(=O)c1ccc(NC(=O)N(CC)CC)cc1	–	–	-92	–
O=C(Nc1cccc(Cl)c1)Nc1ccnc(-c2cccnc2)n1	–	·	·	·
CCC(=O)NC1Cc2ccccc2C(c2ccccc2)C1 (stereo unspecified)	–	·	·	·
CCOC(=O)C1=C(C)NC2=C(C(=O)OC2)C1c1ccccc1 (stereo unspecified)	–	·	·	·
Cn1c(=O)c2c(nc(CN3CCN(Cc4ccccc4)CC3)n2CCN2CCOCC2)n(C)c1=O	–	–	?	–
COc1ccc(-c2noc(CN(C(=O)c3cccs3)C(C)C)n2)cc1	–	–	?	–
CN(C)c1ccc(N=Nc2ccccc2C(=O)OCC(=O)NC2CCCC2)cc1	·	–	-115.2	–
Cc1ccc(CC(=O)Nc2nc3c(s2)CCCC3)cc1	–	–	-100	–
CCOC(=O)c1ccc(NC2OC(=O)c3ccccc32)cc1 (stereo unspecified)	–	–	-94	–
CCCCC1=CC2=C(OC(C)=O)C(=O)C(C)(OC(=O)c3ccc(Cl)nc3)C(=O)C2=CO1 (stereo unspecified)	–	–	·	·
Cc1cc(C)c2nc(-c3ccccn3)cc(C(=O)Nc3cc(C)on3)c2c1	?	–	-86.5	–
CC[N+](CC)(CCO)CCCN1C(=O)C2CC=C(Cl)CC2C1=O (stereo unspecified)	–	–	-81	–
CCCCCS(=O)(=O)CCCCCCCCCCn1c(-c2ccc(O)cc2)c(C)c2cc(O)ccc21	–	–	·	·
Cc1ccccc1-n1nc(C(=O)c2cccs2)cc(-c2nc3ccccc3[nH]2)c1=N	–	–	-100	–
O=C(NC(Nc1nc2ccc([N+](=O)[O-])cc2s1)(C(F)(F)F)C(F)(F)F)c1ccccc1Cl	–	?	-119	–
Cc1cc(NC(=O)CCc2ccc(S(=O)(=O)N3CCOCC3)cc2)n(-c2ccccc2)n1	–	–	-100.0	–
Nc1ccccc1-c1n[nH]c(=S)s1	13µM	·	·	·
CN1C(=O)CC(N2CCN(C(=O)CN3CCCC3)CC2)C1=O (stereo unspecified)	–	–	–	–
C[C@H]1CC2[C@@H]3CCC4=CC(=O)C=C[C@]4(C)[C@@]3(F)[C@@H](O)C[C@]2(C)[C@@]1(O)C(=O)CO (stereo partly specified)	–	·	·	·
Cc1ccc2nc(SCC(=O)Nc3cc(C)on3)[nH]c2c1	–	–	–	–
CCCCC(CC)CNC(=O)CCS(=O)(=O)c1cccc2nonc12 (stereo unspecified)	–	–	?	–
Cc1c(Cc2ccccc2)sc(NC(=O)c2ccco2)c1C(N)=O	–	–	-111.1	–
COc1cccc(-c2cc(C(F)(F)F)nc(NCc3ccco3)n2)c1	–	–	-100.0	–
COc1ccccc1NS(=O)(=O)c1cccc(NC(=O)Nc2cccc(Cl)c2)c1	–	?	-85.8	·
CNC(=O)C1=C(C)n2c(nc3ccccc32)NC1c1ccc(OC)cc1 (stereo unspecified)	–	–	-113.8	·
SMILES	IMPase Li inh	12-hLO inh	PNC assembly inh	IMPase inh
CCOC(=O)c1c(NC(=O)/C=C/c2ccccc2)sc2c1CCCC2	·	·	·	–
CC1=C(C(=O)Nc2ccccc2)C(c2cccc([N+](=O)[O-])c2)Nc2nc3ccccc3n21 (stereo unspecified)	–	–	?	–
CCOC(=O)c1c(C)[nH]c(C(=O)COC(=O)CSC)c1C	–	–	-84.7	–
O=C(NCCc1c[nH]c2ccccc12)c1cc2sccc2n1Cc1ccccc1	–	–	–	–
CCn1c(SCC(=O)NNC(=O)c2ccc(OC)cc2)nnc1-c1cccnc1	–	·	·	·
COC(=O)[C@@H]1C[C@H]1[C@@H](N)c1ccccc1	–	–	·	·
N=C(N)S[C@H]1c2ccccc2-c2cc([N+](=O)[O-])ccc21	–	–[11.4 µM]	·	·
COC(=O)CSc1nc2ccccc2n1CC(=O)N(C(C)C)C(C)C	·	–	–	–
c1ccc(CN2CCN(c3nc(NCc4ccco4)c4ccccc4n3)CC2)cc1	–	–	–	–
CC(c1ccc(F)cc1)n1c(-c2cccs2)n[nH]c1=S (stereo unspecified)	–	·	·	·
NCCNC[C@H](O)CO	–	–[11.4 µM]	·	·
CCC(C)C(=O)Nc1nc2c(s1)C(=O)CC(C)(C)C2 (stereo unspecified)	–	–	-119	–
CCOC(=O)c1c(C)nc(SCC(N)=O)c(C#N)c1-c1ccccc1	–	–	-114	·
COC(=O)Sc1nnc(-c2ccc(Br)cc2)o1	10µM	–	–	?
CC(C)c1ccc(OCc2ccc(C(=O)NN3CCN(C)CC3)o2)cc1	–	·	·	·
CN(C)C(CNC(=S)Nc1ccc(F)cc1)c1cccnc1 (stereo unspecified)	–	·	·	·
CN1N=C(C(=O)N2CCN(c3ccc([N+](=O)[O-])cc3)CC2)CCC1=O	–	–	-94.3	·
COCCn1c(=O)c(-c2ccc(OC)cc2)nc2cnc(N3CCN(C)CC3)nc21	–	·	·	·
